Experimental data published in PubChem BioAssay (NCATS).
Inconclusive results are not listed. The source made the active and inactive calls. Calls come from the whole dose curve; as a rule, active = well fitted curve in either direction with a large enough effect (not every such curve was filed as active); inconclusive = small, poorly fitted or top-dose-only effect, or another doubt; inactive = flat fitted curve, though single readings scatter.

What follows are compounds tested against Mitogen-activated protein kinase 10 (Mus musculus) (UniProt Q61831) (assay: JNK3 AlphaScreen Assay (AID 530;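 note: kinase came from lysate of stimulated human HepG2 cells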)). Settings: JNK3 lysate, c-Jun phosphorylation; series mostly up to 57.1 µM; activity change, negative = inhibition: at the top concentration.
How it was run: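 Phosphorylation of biotinylated GST-cJun(1-79) at Ser73 is measured by AlphaScreen proximity luminescence. Enzyme is JNK3 in HepG2 lysates activated with interleukin-1beta and tumor necrosis factor alpha; ATP is 10 uM final.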
% is set by controls: 0 for no effect and ±100 for the full control effect.

| Compound | activity change, negative = inhibition |
| --- | --- |
| CCCn1c(-c2ccc(F)cc2)nc2c(NCCCN3CCCCC3C)nc(C)nc21 (stereo not given) | -7.48% (inactive) |
| CCCn1c(C)nc2c(NCc3ccccc3)nc(C)nc21 | -7.97% (inactive) |
| Cc1nc(N2CCOCC2)c2nc(-c3ccccc3)n(CCN3CCCC3)c2n1 | -5.88% (inactive) |
| CCN(CC)CCCn1c(-c2ccccc2)nc2c(NCc3ccccc3)nc(C)nc21 | -2.63% (inactive) |
| CCN(CC)CCCC(C)n1c(-c2ccccc2)nc2c(NCCOC)nc(C)nc21 (stereo not given) | -2.87% (inactive) |
| CCCCNc1nc(C)nc2c1nc(-c1ccccc1)n2CC1CCN(C)CC1 | -2.63% (inactive) |
| CCCn1c(-c2ccc(F)cc2)nc2c(NCCN3CCCCC3)nc(C)nc21 | -4.02% (inactive) |
| CCCn1c(-c2ccc(F)cc2)nc2c(NCCCCN(C)C)nc(C)nc21 | -1.67% (inactive) |
| CCCCNc1nc(C)nc2c1nc(-c1ccccc1)n2CCCCN(CC)CC | -3.6% (inactive) |
| Cc1nc(NCc2ccccc2)c2nc(-c3ccccc3)n(CCN3CCCCC3)c2n1 | -12.3% (inactive) |
| CCN(CC)CCCCn1c(-c2ccccc2)nc2c(N3CCOCC3)nc(C)nc21 | 1.59% (inactive) |
| Cc1nc(N2CCOCC2)c2nc(-c3ccccc3)n(C(C)CN(C)C)c2n1 (stereo not given) | -1.36% (inactive) |
| CCCn1c(C)nc2c(NCCCCN(CC)CC)nc(C)nc21 | 4.99% (inactive) |
| CCCCNc1nc(C)nc2c1nc(-c1ccccc1)n2CCCN(C)C | -0.0444% (inactive) |
| Cc1nc(N2CCOCC2)c2nc(-c3ccccc3)n(CC(C)(C)CN(C)C)c2n1 | -3.58% (inactive) |
| CCCCNc1nc(C)nc2c1nc(-c1ccccc1)n2C1CCN(Cc2ccccc2)C1 (stereo not given) | -12.1% (inactive) |
| CCCn1c(C)nc2c(NC3CCN(Cc4ccccc4)C3)nc(C)nc21 (stereo not given) | -6.12% (inactive) |
| CCN(CC)CCCC(C)n1c(-c2ccccc2)nc2c(NCc3ccccc3)nc(C)nc21 (stereo not given) | -11.8% (inactive) |
| CCN(CC)CCCC(C)n1c(-c2ccccc2)nc2c(NC3CCCCC3)nc(C)nc21 (stereo not given) | -6.94% (inactive) |
| CCCn1c(-c2ccc(F)cc2)nc2c(NCCCCN(CC)CC)nc(C)nc21 | -1.6% (inactive) |

| Compound | activity change, negative = inhibition |
| --- | --- |
| CCCn1c(-c2ccc(F)cc2)nc2c(NC(C)CN(C)C)nc(C)nc21 (stereo not given) | 0.187% (inactive) |
| CCN(CC)CCCn1c(-c2ccccc2)nc2c(N(CCOC)CCOC)nc(C)nc21 | 1.76% (inactive) |
| Cc1nc(NC2CCCCC2)c2nc(-c3ccccc3)n(CCN(C)C)c2n1 | -17.6% (inactive) |
| CCN(CC)CCn1c(-c2ccccc2)nc2c(NC3CCCCC3)nc(C)nc21 | -2.87% (inactive) |
| CCCn1c(-c2ccc(F)cc2)nc2c(NCC3CCCN3CC)nc(C)nc21 (stereo not given) | 2.53% (inactive) |
| COCCNc1nc(C)nc2c1nc(-c1ccccc1)n2C1CCN(Cc2ccccc2)C1 (stereo not given) | -2.78% (inactive) |
| CCN(CC)CCn1c(-c2ccccc2)nc2c(NCCOC)nc(C)nc21 | -17.7% (inactive) |
| Cc1nc(NCc2ccccc2)c2nc(-c3ccccc3)n(CC(C)(C)CN(C)C)c2n1 | 1.99% (inactive) |
| Cc1nc(Nc2ccccc2)c2nc(-c3ccccc3)n(CCCN3CCCCC3C)c2n1 (stereo not given) | -7.31% (inactive) |
| CCCn1c(-c2ccc(F)cc2)nc2c(N3CCN(Cc4nc(OC)cc(OC)n4)CC3)nc(C)nc21 | -15.7% (inactive) |
| CCCn1c(C)nc2c(N3CCOCC3)nc(C)nc21 | 1.21% (inactive) |
| CCN(CC)CCCC(C)n1c(-c2ccccc2)nc2c(N3CCOCC3)nc(C)nc21 (stereo not given) | -1.7% (inactive) |
| CCCn1c(-c2ccc(F)cc2)nc2c(NCCCCN3CCCC3)nc(C)nc21 | -9.17% (inactive) |
| CCCn1c(C)nc2c(NCCN3CCCC3)nc(C)nc21 | 0.992% (inactive) |
| CCCCNc1nc(C)nc2c1nc(-c1ccccc1)n2CCN(C)C | -8.72% (inactive) |
| CCCn1c(-c2ccc(F)cc2)nc2c(NC(C)CCCN(CC)CC)nc(C)nc21 (stereo not given) | 8.17% (inactive) |
| COCCN(CCOC)c1nc(C)nc2c1nc(-c1ccccc1)n2CC1CCN(C)CC1 | 0.167% (inactive) |
| CCN(CC)CCCCn1c(-c2ccccc2)nc2c(NCc3ccccc3)nc(C)nc21 | -3.71% (inactive) |
| CCCn1c(C)nc2c(NC3CCCCC3)nc(C)nc21 | 1.05% (inactive) |
| CCCn1c(C)nc2c(NC(C)CCCN(CC)CC)nc(C)nc21 (stereo not given) | -1.79% (inactive) |
